PubChem BioAssay AID493067 (National Center for Advancing Translational Sciences (NCATS), 2011)
Records with an inconclusive call do not appear. Active and inactive are the calls of the source. The call rests on the fitted dose curve; in most records, active means well fitted activation curve with a large enough effect; inconclusive means small, poorly fitted or top-dose-only effect; inactive means flat fitted curve, though single readings scatter.

Test: Confirmation Concentration-Response Assay for qHTS Assay for Epigenetic Modulators
Conditions: murine C127i LDR cells, GFP reporter derepression, 30 h; series mostly up to 46.1 µM; GFP activation: at the top concentration
Text: NIH Molecular Libraries Screening Centers Network [MLSCN] NIH Chemical Genomics Center [NCGC] MLSCN Grant: 1 X01 MH079860-01 Assay Provider: Elisabeth D. Martinez, University of Texas SW Medical Center NCGC Assay Overview: This assay, used for the primary screen, was employed here to confirm actives identified from the Locus Derepression (LDR) assay (PubChem AID 1865). The LDR assay detects the derepression of a GFP reporter that is stably integrated in a region of the genome of murine c127i mammary cells that is presumably silenced. Compounds that derepress or induce this reporter locus are identified by enumerating GFP positive cells using an Acumen Explorer Ex3 (TTP Labtech) laser-scanning microplate cytometer.
NCGC Assay Protocol Summary: Three hundred LDR cells in 5 uL per well were dispensed into black, clear-bottom 1536-well plates. Twenty-three nL compound was transferred to the assay plate and cells were incubated 30 hours at 37 C. Medium was removed, cells were washed two times with PBS, and GFP-positive cells were enumerated as fluorescent objects between the sizes of 20 to 120 um width and depth using an Acumen Explorer Ex3 (TTP Labtech) laser-scanning microplate cytometer. For further details, see Johnson, RL, Huang, W, Jadhav, A, Austin, CP, Inglese, J, Martinez, ED (2008). A quantitative high-throughput screen identifies potential epigenetic modulators of gene expression. Anal Biochem 375: 237-48.

| SMILES | GFP activation | Potency |
| --- | --- | --- |
| CCOn1c(=O)c[n+]([O-])c2ccccc21 | 11.4% (inactive) |  |
| CCN(CC)c1ccc2c(c1)oc(=O)c1c(Cl)cc(=O)oc12 |  | 3.98 µM (active) |
| COCCNC(=S)N/N=C(\C)c1ccccc1O |  | 6.31 µM (active) |
| O=C(CSc1cccc[n+]1[O-])c1ccccc1Br |  | 25.1 µM (active) |
| CCc1ccc(NC(=O)C2CCC(CNS(=O)(=O)c3ccc4c(c3)CC(C)N4C(C)=O)CC2)cc1 (stereo not drawn) | 3.66% (inactive) |  |
| CN(C)S(=O)(=O)c1ccc2c(c1)/C(=C/c1cc3c([nH]1)CCCC3)C(=O)N2 |  | 14.1 µM (active) |
| COc1ccc2c(C)nc(Nc3nc(-c4ccccc4)cc(=O)[nH]3)nc2c1 |  | 4.47 µM (active) |
| CCc1nnc(NC(=O)c2cccc(C(=O)Nc3nnc(CC)s3)n2)s1 |  | 7.94 µM (active) |
| Cc1nc(CSc2nsc(/C=C/N(C)C)c2C#N)cs1 | 1.2% (inactive) |  |
| Cc1cc(N2CCN(c3ccc([N+](=O)[O-])c4cccnc34)CC2)c2ccccc2n1 |  | 12.6 µM (active) |
| Cc1cccn2c(=O)c(/C=C3\SC(=S)N(CC(C)C)C3=O)c(NCCCOC(C)C)nc12 |  | 3.55 µM (active) |
| CN(c1ccccc1)S(=O)(=O)c1nnc(NC(=O)c2ccccc2)s1 | -1.8% (inactive) |  |
| N#CC1=C(N)n2c(s/c(=C\c3cccs3)c2=O)=C(C#N)C1c1cccs1 (stereo not drawn) |  | 15.8 µM (active) |
| O=C(O)CCCCCN1C(=O)/C(=C\c2ccc(-c3ccc(Cl)cc3)o2)SC1=S |  | 7.94 µM (active) |
| N#Cc1sc2nc(-c3ccccc3)cc(C(F)(F)F)c2c1N |  | 15.8 µM (active) |
| CCOc1ccc(NC(=O)c2nc(S(=O)(=O)Cc3ccccc3F)ncc2Cl)cc1 | -3.66% (inactive) |  |
| CC1=C/C(=N\NC(=S)Nc2cccnc2)CC(C)(C)C1 |  | 3.16 µM (active) |
| CCOC(=O)c1cc2c(=O)n3ccccc3nc2n(Cc2ccco2)c1=NC(=O)c1ccc(Br)cc1 |  | 15.8 µM (active) |
| Cc1ccc(/C=[N+](\[O-])c2ccc(N(C)C)cc2)c2nsnc12 | 1.81% (inactive) |  |
| S=C(Nc1ccccc1)c1ccccn1 |  | 15.8 µM (active) |
| CC(=O)[C@H](CC(C)C)NC(=O)[C@@H](CC(C)C)NC(=O)[C@H](CC(C)C)NC(=O)OCc1ccccc1 |  | 3.98 µM (active) |
| COc1cccc(/C=N/Nc2nc(Nc3ccccc3)nc(-n3nc(C)cc3C)n2)c1O |  | 3.98 µM (active) |
| Oc1ccc(Br)cc1C=Nc1ccc2c3c(cccc13)CC2 | 5.39% (inactive) |  |
